From PubChem
PAD4 FP inh = PAD4 (human) enzyme inhibition; inhibition, % at 6.36 µM; AID 485272; recombinant PAD4, RCA probe fluorescence polarization; Q9UM07; 330,000 compounds, 0.41% hits;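 active means percent inhibition above a cutoff equal to the mean of all tested compounds plus 3 SD, cut at about 15% in these data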;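 further: 0% = PAD4 with RCA probe and DMSO and 100% = probe without PAD4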
LYPLA1 counter = LYPLA1 (human) inhibition in PME1 counter-screen. O75608. recombinant LYPLA1, FP-Rh probe fluorescence polarization. inhibition, % at 5.9 µM. 320,000 compounds, 0.16% hits;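 active means inhibition above the mean of all tested compounds plus 3 SD, set per campaign, cut at about 14% in these data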;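 further: inhibitors block serine hydrolase probe labeling of LYPLA1 so polarization falls; 0% = enzyme with DMSO and 100% = wells lacking LYPLA1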
Target sequence (O75608 whole entry, looked up): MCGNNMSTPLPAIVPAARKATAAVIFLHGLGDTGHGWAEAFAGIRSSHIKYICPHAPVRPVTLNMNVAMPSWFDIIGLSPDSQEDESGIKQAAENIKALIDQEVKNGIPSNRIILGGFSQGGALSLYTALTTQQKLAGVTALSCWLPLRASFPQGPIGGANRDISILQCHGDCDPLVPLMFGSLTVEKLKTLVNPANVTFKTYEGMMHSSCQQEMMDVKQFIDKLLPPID
GSTO1 inh = counter-screen for RBBP9 inhibitors: inhibitors of human GSTO1 | P78417 | recombinant GSTO1, activity-based probe fluorescence polarization | inhibition, % at 5.96 µM | 300,000 compounds, 1.1% hits | AID 1974;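 active means inhibition above the campaign mean inhibition plus 3 SD, cut at about 35% in these data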;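 further: 0% = GSTO1-1 with DMSO and 100% = wells lacking GSTO1-1 enzyme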
Target sequence (P78417 whole entry, looked up): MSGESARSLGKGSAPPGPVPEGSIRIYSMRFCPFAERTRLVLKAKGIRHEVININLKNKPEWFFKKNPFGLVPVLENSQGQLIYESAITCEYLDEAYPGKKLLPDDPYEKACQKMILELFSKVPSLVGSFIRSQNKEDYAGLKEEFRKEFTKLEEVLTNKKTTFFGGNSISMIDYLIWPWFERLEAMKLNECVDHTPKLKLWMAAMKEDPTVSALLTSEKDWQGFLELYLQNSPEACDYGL
Fam108B inh = blocks mouse Fam108B hydrolase in RBBP9 counter-screen. recombinant Fam108B, FP-Rh probe fluorescence polarization. inhibition, % at 9.51 µM. 300,000 compounds, 0.33% hits;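 active means inhibition above the screen mean inhibition plus 3 SD, computed separately per campaign, cut at about 18% in these data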;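 further: inhibitors lower polarization as less probe binds the enzyme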
LYPLA2 counter = counter-screen for PME1 inhibitors: inhibitors of human LYPLA2 | O95372 | recombinant LYPLA2, FP-Rh probe fluorescence polarization | inhibition, % at 5.9 µM | 320,000 compounds, 0.38% hits | AID 2177;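 active means inhibition above the screen-wide mean plus 3 SD, limit set per campaign, cut at about 26% in these data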;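 further: 0% = LYPLA2 with DMSO and 100% = wells lacking LYPLA2 enzyme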
PME-1 inh = blocks human protein phosphatase methylesterase 1; Q9Y570; recombinant PME-1, FP-Rh probe fluorescence polarization; inhibition, % at 5.9 µM; 320,000 compounds, 0.53% hits; AID 2130;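 active means inhibition above the campaign mean of all compounds plus 3 SD, cut at about 26% in these data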;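 further: competitive labeling of PME-1 active site by serine hydrolase directed probe; 0% = PME-1 with DMSO and 100% = wells lacking PME-1 enzyme; inhibitors block probe labeling so polarization falls and inhibition rises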
Fam108b inh conf = confirmation of mouse Fam108b serine hydrolase inhibitors; shares compounds with Fam108B inh; recombinant Fam108b, FP-Rh probe fluorescence polarization; inhibition, % at 9.51 µM; 930 compounds, 44% hits; AID 1978;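 active means inhibition above a limit from the primary screen, the mean over all compounds plus 3 SD, cut at about 19% in these data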;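 further: 0% = median of active Fam108b wells and 100% = catalytically dead S170A mutant; inhibitors free the probe so polarization falls as inhibition rises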
Fam108b inh = mouse ABHD17B inhibition | shares compounds with Fam108B inh | recombinant Fam108b, gel-based ABPP, fluorophosphonate probe | inhibition, % at 20 µM | 260 compounds, 44% hits | AID 588649; in the data active means inhibition above about 40%
An asterisk follows results filed as active; . = no result given. An excerpt weighted towards active compounds, which were near 1.8% of everything screened.

SMILES	PAD4 FP inh	LYPLA1 counter	GSTO1 inh	Fam108B inh	LYPLA2 counter	PME-1 inh	Fam108b inh conf	others
CN(CC(=O)Nc1ccc(F)cc1)C(=O)Cn1cnc2ccc(Cl)cc2c1=O	6	-2	.	.	-4	-4	.
CCOc1ccc(S(=O)(=O)N2CCC(C(=O)OC(C)C(=O)NC3CCCCC3C)CC2)cc1 (stereo unspecified)	4	4	.	.	4	3	.
COc1ccc(-c2csc(NC(=O)c3ccccc3NS(=O)(=O)c3ccc(C)cc3)n2)cc1	-6	-6	-22	36*	13	21	12
COc1ccc([C@H]2CC(=O)C=C(c3ccc(C(=O)O)cc3)C2)cc1OC	3	-1	.	.	-2	3	.
COc1cc(OC)c2cc(C(=O)N/N=C/c3ccccc3O)[nH]c2c1	-2	-7	-28	29*	-1	32*	13
COc1cccc(/C=N/NC(=O)c2[nH]c(C)c(C(=O)N/N=C/c3cccc(OC)c3O)c2C)c1O	-10	-17	-30	39*	-18	35*	60*
O=c1cc(CN2CCN(C/C=C/c3ccccc3)CC2)c2cc(O)c(-c3ccccc3)cc2o1	-3	-2	3	8	3	3	.
O=c1oc(-c2ccccc2Cl)nc2ccsc12	5	-5	-23	34*	-2	2	32*	Fam108b inh=85*
Cc1ccc(NS(=O)(=O)c2ccc(N3CCN(c4ccc(O)cc4)CC3)c([N+](=O)[O-])c2)c(C)c1	-1	-5	2	21*	12	23	9
COc1ccc(CN(C)C(=O)c2cccc(S(=O)(=O)N3CCc4ccccc43)c2)c(OC)c1	-2	-1	.	.	-2	17	.
COc1ccc(NS(=O)(=O)c2ccc3oc(Nc4ccc5c(c4)OCCO5)nc3c2)cc1	-6	-21	-32	30*	-14	32*	-1
Nc1ccc(NS(=O)(=O)c2ccccc2)cc1	4	-3	-4	-1	-3	-3	.
CCOc1cc(/C=C2\C(=O)N(c3nc(-c4ccc(Br)cc4)cs3)N=C2c2ccccc2)ccc1O	-10	-17	-47	42*	-17	10	42*	Fam108b inh=90*
O=C(c1ccc(Cn2c(=S)[nH]c3ccc(N4CCOCC4)cc3c2=O)cc1)N1CCN(c2ccc(F)cc2)CC1	5	1	3	8	20	10	.
c1cc2c3c(cccc3c1)NC(c1ccc3c(c1)OCO3)N2	-6	-8	35*	24*	-4	23	4
O=C(COC(=O)C1CC2CCCC(C1)C2=O)Nc1cccc(F)c1 (stereo unspecified)	-3	-4	.	.	1	8	.
O=C(Cc1ccc(Cl)cc1)NCCc1c[nH]c2ccccc12	3	1	9	3	1	3	.
CCCN(CC(=O)Nc1ccccc1C)C(=O)c1ccc(N2CCCC2=O)cc1	-1	-7	.	.	-1	-3	.
CC1CCCC(C)N1C(=O)COC(=O)c1c[nH]c2ccccc12 (stereo unspecified)	-1	0	.	.	7	-2	.
Cc1ccc(NC(=O)CSc2nnc(C)c(=O)n2N)cc1Cl	2	2	20	1	4	0	.
CC(C)NC(=O)C(c1ccc(F)cc1)N(Cc1ccco1)C(=O)CCC(=O)Nc1ccccn1 (stereo unspecified)	-4	1	-4	4	4	-1	.
Cc1cccc(N(Cc2ccccc2)C(=O)c2cc(S(=O)(=O)N3CCOCC3)ccc2Cl)c1	1	2	14	3	7	-1	.
COC(=O)CCCC1=CC2=CC(=O)C(C)(OC(=O)c3cccs3)C(=O)C2=CN1Cc1ccccc1 (stereo unspecified)	-9	3	7	3	1	4	.
O=C(O)c1cc(N/N=C/c2c(O)ccc3ccccc23)ccc1Cl	7	4	21	19*	4	31*	19*
CC(=O)C[C@@H](O)CC(=O)[C@H]1OC(=O)CCCCCCCCc2ccccc21	0	.	.	.	.	.	.
SMILES	PAD4 FP inh	LYPLA1 counter	GSTO1 inh	Fam108B inh	LYPLA2 counter	PME-1 inh	Fam108b inh conf	others
CCC(=O)NC(=S)Nc1ccc(NC(=O)c2ccc([N+](=O)[O-])cc2Cl)cc1	-2	-1	-19	34*	10	6	5
O=c1[nH]c([N+](=O)[O-])nn1C(c1ccccc1)c1ccccc1	-4	0	7	8	1	-2	.
O=c1/c(=C/c2ccccn2)sc2nc3ccccc3n12	3	4	5	0	6	-1	.
Cc1[nH]n(C(N)=S)c(=O)c1N=Nc1ccccc1C(F)(F)F	-2	-1	-20	24*	-1	2	27*
O=C(O)c1cccc(-c2ccc(/C=c3/sc4nc5ccccc5n4c3=O)o2)c1	-2	10	-1	25*	4	-11	9
COc1cc2c(cc1NC(=O)Nc1cccc(C)c1)oc1ccccc12	-4	-12	-3	22*	6	36*	8
CSc1ccc(C2Nc3cccc4cccc(c34)N2)cc1	-5	-17	12	19*	-20	48*	6
CN(C)S(=O)(=O)c1cccc(NC(=O)COC(=O)c2cc(-c3cccc(Br)c3)nc3ccccc23)c1	-1	-15	-36	31*	-21	5	60*	Fam108b inh=90*
c1ccc2c(c1)nc(Nc1ccc3c(c1)OCO3)c1nnnn12	-2	-6	-13	23*	-3	16	7
Cc1cccc(/N=C/c2nc(-c3ccccc3Br)oc2O)n1	3	3	-8	27*	20	4	37*
COc1ccc(C(=O)N2CCCC(N3CCN(c4ccccc4F)CC3)C2)c(OC)n1 (stereo unspecified)	1	-1	-4	1	1	3	.
COc1ccc2cc(C3(C)NC(=O)N(CC(=O)NCCC4=CCCCC4)C3=O)ccc2c1 (stereo unspecified)	-1	-2	2	-1	11	5	.
CC(C)CCn1c(SCC(=O)NC2CCS(=O)(=O)C2)nc2cc(Cl)ccc2c1=O (stereo unspecified)	-1	-1	-5	-5	2	-1	.
O=[N+]([O-])c1cccc(-c2nc(-c3cccs3)c(-c3cccs3)[nH]2)c1	-1	-4	-3	26*	8	32*	7
Cc1ccc(N=Nc2ccc3ccccc3c2O)cc1	-6	4	3	28*	0	-5	9
Nc1cc(Cl)nc(N/N=C/c2c(O)ccc3ccccc23)n1	-2	3	16	28*	-3	32*	2
CCN(CC)c1ccc(C(=O)OCC(=O)Nc2ccccc2-c2ccccc2)cc1	-2	1	5	-3	0	8	.
COc1cc(/C=N/n2c(-c3ccc4c(c3)NC(=O)CO4)csc2=Nc2cccc(C)c2)ccc1O	4	-1	-1	21*	15	9	8
